Results published in the supplement of paper PMC11417369.
The full ranking holds about 25,000 sequences; the median of “ln(normalized median fluorescence intensity)” is about 7.1, and the highest 2% start at about 10. The sample as a whole holds a higher share of the highest values than the screen did.

Each sequence was assayed on PfSIP2 AP2 domain 1 (GST-tagged) (assay: gcPBM binding intensity (ln(normalized median fluorescence intensity)); higher = stronger DNA binding).
Summary of the method: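 The highest Masliner-normalised natural-log median intensity across replicate spots of either probe orientation is reported as binding intensity. GST-tagged P. falciparum DNA-binding domains expressed in E. coli were applied for 1 h to an Agilent 4 × 180k array of primer-extended double-stranded 36-bp intergenic genomic probes plus negative controls, and bound protein was detected with Alexa488 anti-GST antibody and scanned at 488 nm.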

Sequence	gcPBM binding intensity (ln)
TAAAAAATTATTAAACGTACGAGACTTTTTATCAGT [XGTACX_site2219]	7.05
TAAAATTTTATAAAGGAACACACATTTTTTTTTTTT [CACACA_site8740]	6.87
TTACTTAAATATAAGTGTCCTCAAAAAAAAAAAAAA [XGTACX_site460]	6.94
TCCCCTTAATTTAAAACACACAAACAAATAAGTTAG [CACACA_site5973]	6.91
TTAATAATTAATTATAGTACACATTTATATTAATAA [XGTACX_site190]	7.03
TATATTATCAAAATGGTGCAATAATTTCTATATTAT [GTGCAC_site9772]	9.9
ATATGTATGTATTTATTATTGTGCATTGTATTTATA [CACACA_negctrl_site664]	7.44
GATATATAAATAGATACACACATACATACATACATA [CACACA_site6260]	7.18
AAAGAAATAAGGTGCACACATATACAGATATATATA [CACACA_site4399]	11.9
GCTTTAATCTGAAAGTGTACAGATAATATATTTATA [XGTACX_site2462]	7.15
TTGATTACACTGAAGTGTACATATATATATATATAT [XGTACX_site3532]	9.07
GGTATTTTCACATATAGTACACAAAAATAAAATAAA [XGTACX_site2139]	7.79
TAGGGATTATACCACACACACATACACATAAATATA [CACACA_site3178]	7.08
TCATATATATTATACACACACATATATAAATATATA [CACACA_site967]	7.03
GCATTATTATATATTTGTACATATTTTTTTTTAAAA [XGTACX_site5436]	7.3
AATATAAGAATATATACACACATAAATACATACATA [CACACA_site4128]	7.01
AAAATCTAATATAATGCACACATAAAAAAAAAATCA [CACACA_site8871]	7.17
TCTTTTTTAAATAAAAGTACAAAAAAAAATAAAAAA [XGTACX_site2670]	6.93
ACAAAAAGTTACATACGTACGTAAAATTGTAATAAA [XGTACX_site2358]	6.96
TACTTATTTGATTGGGTGCATATATATAGTATGTAT [GTGCAC_site9845]	10.6
AATAAATAAATATATATATATATATAATATCATAAA [CACACA_negctrl_site337]	7.29
ACATTATGTCATAAATGTACACATACATATACATAC [XGTACX_site8998]	7.11
ATAGTATCTGGTAGCTGTACGAGTCGTATAGTGCAG [XGTACX_site2542]	8.25

Sequence	gcPBM binding intensity (ln)
TGTACACCCAGAAATGCACACACATATATATATATA [CACACA_site8716]	9.53
TACATCATCTATAAGGTGCATTTTAGTTCTATTAAA	10.8
TTTAAAAAATGTTATATTATATAATTAAAAAAAAAA [CACACA_negctrl_site1509]	6.63
TTCGTATATTATTAATGTACATTATAAAATCAATAT [XGTACX_site5751]	7.08
CTTAAATTAATTTGGGTGCATATATTTGTACACATT [GTGCAC_site9948]	10.9
GTGATGGTACAATATACACACTTAAAAAAAAAAAAT [CACACA_site5360]	7.17
TTCTTTTTAATGTCGGTGCAACTCCATAAAAACAAA [GTGCAC_site9488]	10.8
TTTTTTTTTTTTTTGGTGCACATAGAAATTCTAAAA [GTGCAC_site9809]	11.3
TATATATATATATATATATATATGTATGTGCATTTA [TGCATGCA_negctrl_site53]	9.08
GAATGTCTAATTTTGATGCACACTTTTGTGCAATTA [CACACA_site2902]	8.6
TGTACGTTTTATAACACACACACAAAAAAAAAAAAA [CACACA_site3875]	7.09
AGAATAATAAAATGGGTGCAATAGTTTTTTTTTTTT [GTGCAC_site9823]	10.4
TTGCAATAATGTTGCACACTAAATAGTCATATATAA [CACACA_site263]	7.31
AAATATTTTTAGAGTGCATGTAATAAAAATATAATG [TGCATGCA_site19]	10.1
ATTATATATAATATAGTGCATGTAAAAAATAAAACA	10
AAAATATAATATATTGCACACAAAAAGTGAATTATT [CACACA_site8489]	6.95
CATATATATTTGTTCACACACACACTAGAAAAAAAA [CACACA_site5380]	7.29
GGCATTTTATGAAGTAGTACCATAAATATTAAAGAT [XGTACX_site5287]	7.32
TAAATATAACAGAATAATATGTGGATTAATAAATGA [CACACA_negctrl_site438]	6.81
ATGAATATAATGAAGTGTACATAAAAATAATAAATA [XGTACX_site2481]	7.11
GGTATACATATTAAATGTACATATTTTAACAATAAG [XGTACX_site4868]	7.1
TTATATTAGCCGATGGTGCATATATTTATAGGAAAA [GTGCAC_site9518]	10.1
CCTTTATAAAAAAGTAGTACACAATGAATTTATAAT [XGTACX_site5523]	7.1

Sequence	gcPBM binding intensity (ln)
AATTTTGGAACGTGCACACATATGTAATATATATAT [CACACA_site3067]	10.1
TGTGTATATATGCTGGTGCAACTTTAAAAAATAATC	10.1
AAAATTAAAAATAACACACACATATTTATATTTATA [CACACA_site7329]	6.87
TGATATTATATTGTGATGCACTTTAAAAATATAAAG [GTGCAC_site9509]	10.3
AAATATAATAATAATTTAAGAATCTAATATTTTATA [CACACA_negctrl_site831]	6.59
TGTGTATAAGTCACTTGTACTAGTAGTAAAAAAAAA [XGTACX_site4341]	6.85
AAAGAAATAAGGTGCACACATATACATATATATATA [CACACA_site429]	11.9
TGCTTATATATACGTGCACACATATATATAAGATAT [CACACA_site8516]	9.74
ATATAAATGATATGTACACACATTTATATATATAAA [CACACA_site3475]	7.04
CTAATCGTGCACAACTGTACATTTGTCAAGGGCAAT [XGTACX_site8662]	10.4
ATTATATATATATTATGTACATATATTGAAGTGGAT [XGTACX_site5916]	7.56
ATGGATTATACGTGCACACATATATACCAATAAATA [CACACA_site4524]	10.5
ATATCCATAATAAAAACATGCAACAGAAAAAAAAAA [TGCATGCA_site497]	7.14
AAACAATTTGGGTGTACACATGATACGTTCGATGAG [CACACA_site5160]	7.18
AAAAAAAAAAAAAAAGGTACAGTAAAAAATTCCTCT [XGTACX_site5947]	7.41
TATATTTTTATGTGTGTGCACAAAATAACAAAATAT [GTGCAC_site9596]	9.36
TGATATTATTATAAGGTGCTTAAAAATAAAGATAAT [GTGCAC_site9539]	7.78
AATTTATAAATAATTAATTTGATAAATTATAAAGGG [GTGCAC_negctrl_site544]	7.02
TACAAACACCCATATACACACAAAAAAAAAATAAAA [CACACA_site5421]	7.05
TTTATTTTTTACCAAGTGCAATATATTATAATAATA	7.77
TAAATTGAGTATATTACACACATATAAATATATTAT [CACACA_site4027]	6.88
ATACTTTTATTTTTGGTGCATATATCATGTAGACGT	10.2
ACATAAAATTGTTAAAAAATTGTATAAATAATACAT [XGTACX_negctrl_site557]	6.81

Sequence	gcPBM binding intensity (ln)
TATTAATTATAAGATGCATGTGCAAAAATATGTTCC [TGCATGCA_site51]	7.6
TTTTGTTATTTTGAAGTGCACTTTCCACTTAATATA	11
AAATGAATATTCATAGTGCAATATATAAATGAAAAT	7.94
ATAATATTTAGGTGTGCACACAAACATACATATATA [CACACA_site9120]	8.81
TTATTTTAATAACCTACACACATTTTGTATATTTTA [CACACA_site4000]	6.81
ATATGTATATATATTTGTACGTAAAATGAAATCTAA [XGTACX_site213]	7.45
ATAACATACATAACAACACACAATATTTATAGGTAT [CACACA_site6243]	7.12
TAAAAAAAAACATGTGCACACGTTTTATCTACATAA [CACACA_site2336]	8.79
TTTTTTTTTTTTTTTTTTGGTGAGAGAAGAAAATTC [CACACA_negctrl_site950]	7.02
ATATATATATATATTACACACTTTTTCTTTTTTTTT [CACACA_site2780]	9.47
ATCATAAATTATTATACACACAATACGTGACCTATT [CACACA_site1906]	7.06
AAGGATTATTTTAATCGTACATGTGTAAATAATATA [XGTACX_site6177]	6.98
TATGCACCCAGACACACACACACAACTAAAAAATAA [CACACA_site2567]	10.7
TTGTATATTTTATGTACACACAATAAGTTAATATAA [CACACA_site4655]	7.29
AATCATAAACATTATGCACACAAAAATAAAAAAAAA [CACACA_site8289]	7.36
TGCCCTTTGGTTATAACACACATGCACCCGTAAATA [CACACA_site3842]	11.9
AAATTATATTATTGAACACACGTTTGGTAATGTTTT [CACACA_site5469]	6.78
AAGAAAAATATATATATAAATAAATAAATATATATA [TGCATGCA_negctrl_site330]	6.98
ATGAACTAAACTAATCGTACAATAAGTTTTATTATA [XGTACX_site4891]	6.84
TTTTCATTTGTGACAGTGCAAAATGTTATATTAAAA [GTGCAC_site9647]	8.57
TAATTACACTTTAAAAGTACATATATAATAACATTA [XGTACX_site379]	7.04
TTCTATGCATTTATAGTGCATGTAAAATATAAGATA [GTGCAC_site9466]	10.9
